Assay outcomes (PubChem BioAssay)
tim23-1 inh: tim23-1 yeast growth inhibition; AID 463212; S. cerevisiae tim23-1 growth, BacTiter-Glo luminescence, 24 h; inhibition, % at 20 µM; 1.3% of 330,000 active;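 active means growth inhibition of the mutant yeast at or above 50%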;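 further: temperature-sensitive mutant grown at 25 °C; plate controls were DMSO-treated mutant yeast for no effect and medium wells lacking yeast for full effect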
PfHsp90 yeast 2: growth inhibition of yeast expressing Plasmodium Hsp90. S. cerevisiae expressing PfHsp90, BacTiter-Glo ATP, 48 h; yeast lacking PDR1 and PDR3 efflux regulators. inhibition, % at 9.4 µM. 0.32% of 310,000 active. AID 504621;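 active means every replicate shows inhibition above about 80%, whatever the replicate mean, limit read from the data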;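 further: 0% = DMSO neutral controls and 100% = 20 µM radicicol positive controls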
Beta2AR agonist: agonists of human beta-2 adrenergic receptor inducing internalization; P07550; Am2.2-beta2AR cells, FAP receptor internalization, flow cytometry; response, % (no concentration beside the values); 0.43% of 340,000 active; AID 504454;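 active means response above a set limit, near 3 SD of response in nonfluorescent compounds, cut at about 42% in these data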
Target sequence (P07550 whole entry, looked up): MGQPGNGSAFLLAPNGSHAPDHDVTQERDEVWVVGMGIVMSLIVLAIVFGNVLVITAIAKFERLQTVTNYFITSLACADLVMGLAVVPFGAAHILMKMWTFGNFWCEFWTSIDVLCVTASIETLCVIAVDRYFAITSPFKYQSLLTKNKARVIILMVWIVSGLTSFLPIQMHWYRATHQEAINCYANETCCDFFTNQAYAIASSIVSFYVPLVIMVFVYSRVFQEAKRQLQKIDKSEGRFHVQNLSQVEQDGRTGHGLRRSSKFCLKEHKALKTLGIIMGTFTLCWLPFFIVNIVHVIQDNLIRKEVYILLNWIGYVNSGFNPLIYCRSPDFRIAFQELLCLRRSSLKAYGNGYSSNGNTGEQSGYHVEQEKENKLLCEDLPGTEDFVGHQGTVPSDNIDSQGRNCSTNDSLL
tim10-1 inh: growth inhibitors of tim10-1 mutant yeast | S. cerevisiae tim10-1 ts strain growth, BacTiter-Glo, 24 h | inhibition, % at 20 µM | 2.2% of 330,000 active;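 active means inhibition of at least 40%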;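 further: mutant grown at 25 °C; 0% = DMSO wells with yeast and 100% = wells holding no yeast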
TIM10 inh: TIM10 yeast growth inhibition; inhibition, % at 10 µM; S. cerevisiae TIM10 strain growth, BacTiter-Glo luminescence, 24 h; 1.4% of 330,000 active;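 active means inhibition of 40% or more at the single tested concentration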;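 further: wild-type TIM10 isogenic control strain grown at permissive 25 °C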
tim23-1 conf: tim23-1 yeast growth inhibition, confirmed; shares compounds with tim23-1 inh; S. cerevisiae tim23-1 growth, BacTiter-Glo luminescence, 24 h; inhibition, % at 20 µM; 83% of 4,400 active;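 active means inhibition above about 39% in either of two replicate wells at 20 µM, limit read from the data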;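 further: temperature-sensitive tim23-1 mutant grown at 25 °C; 0% = DMSO wells with yeast and 100% = medium wells without yeast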
Numbers without * were called inactive; / = no result given. A selection: hits, their analogues and other compounds. The true share with any hit is near 3.8%.

SMILES	tim23-1 inh	PfHsp90 yeast 2	Beta2AR agonist	tim10-1 inh	TIM10 inh	tim23-1 conf
COc1ccc(NC(=O)CSc2nc3nc(C)cc(C)n3n2)cc1	7	-6	-13	1	-14	/
O=C(CN1C(=O)NC2(CCCCC2)C1=O)NCc1ccc2c(c1)OCO2	10	9	-13	4	4	/
Cc1ccc(C(=O)/C=C/C(=O)c2ccc(C)cc2)cc1	58*	18	29	32	36	-72
COC(=O)N/N=C/c1ccc(-c2cc(Cl)cc(Cl)c2)o1	57*	-43	-1	34	35	62*
O=C(c1ccc(Oc2ccc(C(F)(F)F)cn2)cc1)N1CCN(c2ccccc2)CC1	33	-11	2	35	25	/
Cc1ccc(-c2nc3c(c(=O)c4ccccc4n3C)c(=O)n2Cc2ccco2)cc1	53*	6	11	6	30	46*
O=c1c(-c2ccccc2)c(-c2ccccc2)oc2cc(O)cc(O)c12	55*	123*	0	22	30	-24
O=C(CCN1C(=O)S/C(=C/c2ccccc2)C1=O)Nc1ccc(O)c(C(=O)O)c1	-10	-3	-18	-3	3	/
O=c1[nH]c(SCc2ccccc2Cl)nc2c1CCC2	30	/	-9	24	22	/
COCCNC(=O)/C(C#N)=C/c1ccc(OCc2ccc(F)cc2)cc1	56*	-8	7	14	33	48*
Cc1cccc(NC(=O)/C(C#N)=C/c2ccc(Cl)cc2)n1	60*	-2	-1	30	32	68*
Cc1cc(Br)ccc1NC(=O)CNC(=O)CNc1cccc([N+](=O)[O-])c1	11	-1	8	3	-6	/
COc1ccc(-c2cc(-c3ccc(C)cc3)n[nH]2)c(O)c1	54*	1	3	8	21	-21
COc1cc2nc(C3CCC3)nc(N3CCN(c4ccccc4OC)CC3)c2cc1OC	53*	37	2	30	39	44*
CC12CCC(C(=O)NCCCN3CCOCC3)(C(Br)C1=O)C2(C)C (centres undefined)	95*	0	6	-8	-7	1
COc1ccc(OC)c(NC(=O)CCCCCn2nnc3ccccc3c2=O)c1	13	15	5	18	-12	/
Cc1sc(NC(=O)CN(C(=O)c2ccccc2F)C2CCCC2)c(C(N)=O)c1C	11	7	3	9	8	/
CCOC(=O)c1cnc(-n2nc(C)cc2C)nc1NCCc1ccccc1	51*	-36	-8	16	7	58*
CCOC(=O)Nc1ccc(C(=O)/C=C/c2ccccc2)cc1	58*	6	-3	27	27	40
CN(C)S(=O)(=O)c1ccc(NC(=O)Cn2nc(-c3ccc4c(c3)OCCO4)ccc2=O)cc1	/	8	-2	/	/	/
COc1ccc(NC(=O)C(OC(=O)Cn2cnc3c2c(=O)n(C)c(=O)n3C)c2ccccc2)cc1Cl (centres undefined)	/	-16	0	/	/	/
COCCNC(=O)/C(C#N)=C/c1ccc(OCc2ccccc2)cc1	55*	-13	-4	39	30	53*
CCOc1ccc(CSc2nc(C)cc(COC)c2C#N)cc1OCC	17	-5	-3	12	16	/
O=S(=O)(c1ccc(Cl)cc1)N1CCN(c2ncnc3sccc23)CC1	58*	-30	0	-1	9	31
COc1ccc2c(c1)OC[C@H]1[C@H]2N2C(=O)c3cc(C)ccc3NC(=O)[C@@]2(C)[C@H]1c1ccccc1	51*	104*	2	8	-5	58*
SMILES	tim23-1 inh	PfHsp90 yeast 2	Beta2AR agonist	tim10-1 inh	TIM10 inh	tim23-1 conf
CCOc1ccc(NS(=O)(=O)c2ccc(C(=O)N(C)CC(=O)Nc3cccc(OC)c3)cc2)cc1	/	0	-3	/	/	/
Cc1ccc(C2(c3ccccc3)NC(=O)N(CC(=O)NCc3ccccc3)C2=O)cc1C (centres undefined)	15	/	40	12	7	/
O=c1c2cn[nH]c2nc(SCc2c(F)cccc2F)n1-c1ccc(Cl)cc1	52*	-25	13	19	18	54*
CCn1cc(CNC(=O)c2cccc([N+](=O)[O-])c2)c(C)n1	6	-1	-5	15	-19	/
Cc1[nH]n(-c2nc(-c3ccccc3)cc(=O)[nH]2)c(=O)c1CCO	87*	0	-1	2	6	12
CC(=O)NC(c1ccc2ccccc2c1)c1ccc2cccnc2c1O (centres undefined)	55*	108*	6	18	-28	71*
Cc1cccc(Nc2nc(NCc3ccco3)c3ccccc3n2)c1	/	-37	39	/	/	/
